Results: PubChem BioAssay
Where “and” joins values, the source holds several entries; their conditions need not be identical. Identical values can stand only once.

target: Luciferin 4-monooxygenase (Photinus pyralis) (UniProt P08659); assay: inhibition of purified Photinus pyralis luciferase – biochemical, luminescence, purified enzyme, 2006 set, primary screen (AID 1141); conditions: purified firefly luciferase, SteadyGlo luminescence, 30 min; higher = more signal, called active from +8 up or from −8 down;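 further: cell-free assay with purified firefly luciferase at 100 ng per well in PBS; test concentration not given here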
Sequence (P08659 whole entry, looked up): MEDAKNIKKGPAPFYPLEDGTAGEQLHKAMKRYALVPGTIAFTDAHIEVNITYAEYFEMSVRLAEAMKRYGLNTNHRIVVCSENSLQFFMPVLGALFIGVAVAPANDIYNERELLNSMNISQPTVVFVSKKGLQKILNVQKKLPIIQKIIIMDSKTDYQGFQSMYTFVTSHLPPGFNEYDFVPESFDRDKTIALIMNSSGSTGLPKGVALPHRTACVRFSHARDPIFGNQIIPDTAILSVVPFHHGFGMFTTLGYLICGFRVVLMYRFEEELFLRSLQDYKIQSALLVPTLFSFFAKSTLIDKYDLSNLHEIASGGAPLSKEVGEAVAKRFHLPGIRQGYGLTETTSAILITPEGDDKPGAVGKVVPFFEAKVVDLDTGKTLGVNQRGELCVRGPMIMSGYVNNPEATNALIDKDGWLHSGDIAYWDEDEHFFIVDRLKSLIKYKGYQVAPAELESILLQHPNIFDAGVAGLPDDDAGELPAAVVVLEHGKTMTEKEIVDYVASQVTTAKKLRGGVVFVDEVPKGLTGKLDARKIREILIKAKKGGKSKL

z-score, inactive:
CC(C)=NOC[C@@H](O)COCc1ccco1 -1.28, COC(=O)C1=C(C)N(Cc2ccccc2)C2=C(C(C)=O)C[C@@](O)(C(=O)OC)C(=O)N2[C@@H]1c1ccccc1 -0.458 and -1.7, COC(=O)[C@@]1(Cc2ccc(OC)cc2)[C@H]2c3cc(C(=O)N(C)C)n(Cc4ccc(O)c(OC)c4)c3C[C@H]2CN1C(=O)c1ccccc1 1.75 and 1.08, C=CC[C@H](O)c1ccc(OCCO)cc1 -1.15 and -1.17, CC(C)=NO[C@@H](C)c1cc(-c2c(C)cc(C)cc2C)no1 0.389, C[N+](C)(C)CCCCNC(=O)[C@H]1C[C@H]2C(=O)N[C@@H](CCCC[N+](C)(C)C)C(=O)N2[C@H]1c1ccc(O)cc1 0.325 and 0.332, C[C@@]1([C@@H](NC(=O)Cc2ccccc2)c2ccc(-c3ccccc3)cc2)C[C@H]1C1CCCCC1 0.393 and 0.406 and 1.92, CCN1C(=O)[C@H]2[C@H]3[C@H](O)[C@H](O)CC(=NOC)[C@@H]3CC[C@H]2C1=O -0.554, O=C1NC(=O)C2C1C=CC(C(O)c1ccc([N+](=O)[O-])cc1)N2Nc1ccc(Cl)cc1Cl (configuration not stated) -1.81 and -2.34, C=C[C@H](C)[C@@H](O)c1ccc(OCCO)cc1 -3.17 and -4, CC(C)CON=C1C[C@@H](O)[C@@H](O)[C@@H]2[C@@H]3C(=O)N(c4cccc(Oc5ccccc5)c4)C(=O)[C@@H]3CC[C@H]12 0.527, CO[C@H]1COC(=O)CC=C[C@@H](C)COC(=O)[C@H](CCSC)NC(=O)CC=C[C@@H]1C -0.142 and -0.463, C=C[C@@H](OC)[C@H](O)c1ccc(OCCO)cc1 -3.43 and -3.1, CCOC(=O)c1ccc(NC(=O)O[C@H]2[C@H](OC(=O)Nc3ccccc3)[C@@H](OC(=O)Nc3ccccc3)[C@@H](OC)O[C@@H]2CO)cc1 -0.427 and -0.249, C=CCN(C(=O)C(c1cccs1)N(CCOCCO)C(=O)/C=C\C(=O)O)c1ccc(OC)cc1 (configuration not stated) 0.286 and -2.02, C#CCN1C(/C=C/c2ccccc2)C(=O)OC[C@H]1c1ccccc1 (some centres not stated) -0.415 and 0.754, CO[C@@H]1COC(=O)CC=C[C@H](C)COC(=O)[C@H](C)NC(=O)CC=C[C@H]1C -0.394, Cc1cc2c(nc1C)CCCN2CC(O)CN1CCCc2nc(-c3ccc(Br)cc3)ccc21 (configuration not stated) -0.104 and -0.176, C=CCN(CCCCC)C(=O)C(c1cccs1)N(CCOCCO)C(=O)/C=C\C(=O)O (configuration not stated) -4.23 and -3.13, COc1ccc(-c2ccc3c(n2)CCCN3CC(O)CN2CCCc3nc(-c4ccc(Br)cc4)ccc32)cc1 (configuration not stated) -0.254 and 0.147, C=C[C@H](OC)[C@@H](O)c1ccc(OCCO)cc1 -0.117 and -1.75, C=CCN(C(=O)C1N(CCCCCCO)C(=O)C2C(C(=O)O)C3C=CC21O3)c1ccc(OC)cc1 (configuration not stated) -1.09 and -1.38, O=C1C[C@]2(c3ccc([N+](=O)[O-])cc3)C(=O)N(Cc3ccccc3)c3cc(CO)ccc3[C@H]2N1C1CCCCC1 0.302 and -0.537, C=CCN(C(=O)C1N(c2c(Cl)cccc2CO)C(=O)C2C(C(=O)O)C3C=CC21O3)c1ccc(OC)cc1 (configuration not stated) 1.4 and -1.32, C=CCN(C(=O)C1N(CCOCCO)C(=O)C2C(C(=O)O)C3C=CC21O3)C(C)(C)C (configuration not stated) -0.352 and 0.274, COC(=O)C1=C2N(Cc3ccccc3)C(C)=C(C(=O)OC)[C@@H](c3ccccc3)N2C(=O)[C@](O)(C(=O)OC)C1 -0.0132 and 0.18, O=c1n(-c2ccccc2)c(=O)n2n1CC[C@@H]1C(=NOC[C@@H](O)COCc3ccco3)[C@H]3O[C@H]3[C@@H](O)[C@@H]12 0.0662 and -0.214
